# Results as given in PubChem BioAssay (NCATS).
# Results filed as inconclusive are left out. Entries that show only a call come without a potency. Unmarked numbers belong to inactive results. Activity calls are given as the source filed them. Calls follow the shape of the dose curve; as a rule, active = well fitted inhibition curve with a large enough effect; inconclusive = small, poorly fitted or top-dose-only effect; inactive = flat fitted curve, though single readings scatter.
# Tests used:
# [1] = qHTS profiling for inhibitors of Plasmodium falciparum proliferation (AID 504749); also: nearly all actives have a fitted effect of over 60% in size; conditions: P. falciparum in erythrocytes, SYBR Green DNA, 72 h
# Summary of the method: (§1)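 Fluorescence of SYBR Green-bound parasite DNA, read at 485/535 nm, served as the growth measure. Infected erythrocytes were cultured with compound 72 h; artemisinin (0.29 uM) and DMSO wells defined the normalization range.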
# 3D7 = assay: as above; conditions: P. falciparum in erythrocytes, SYBR Green DNA, 72 h; series mostly up to 28.7 µM
# Summary of the method: as §1
# 7G8 = assay: as above; conditions: P. falciparum in erythrocytes, SYBR Green DNA, 72 h; series mostly up to 28.7 µM
# Summary of the method: as §1
# AA1029 = assay: as above; conditions: P. falciparum in erythrocytes, SYBR Green DNA, 72 h; series mostly up to 28.7 µM
# Summary of the method: as §1
# AS120 = assay: as above; conditions: P. falciparum in erythrocytes, SYBR Green DNA, 72 h; series mostly up to 28.7 µM
# Summary of the method: as §1
# ATS189 = assay: as above; conditions: P. falciparum in erythrocytes, SYBR Green DNA, 72 h; series mostly up to 28.7 µM
# Summary of the method: as §1
# ATS95 = assay: as above; conditions: P. falciparum in erythrocytes, SYBR Green DNA, 72 h; series mostly up to 28.7 µM
# Summary of the method: as §1
# C2A = assay: as above; conditions: P. falciparum in erythrocytes, SYBR Green DNA, 72 h; series mostly up to 28.7 µM
# Summary of the method: as §1
# CP185 = assay: as above; conditions: P. falciparum in erythrocytes, SYBR Green DNA, 72 h; series mostly up to 28.7 µM
# Summary of the method: as §1
# CP191 = assay: as above; conditions: P. falciparum in erythrocytes, SYBR Green DNA, 72 h; series mostly up to 28.7 µM
# Summary of the method: as §1
# CP192 = assay: as above; conditions: P. falciparum in erythrocytes, SYBR Green DNA, 72 h; series mostly up to 28.7 µM
# Summary of the method: as §1
# CP194 = assay: as above; conditions: P. falciparum in erythrocytes, SYBR Green DNA, 72 h; series mostly up to 28.7 µM
# Summary of the method: as §1
# CP201 = assay: as above; conditions: P. falciparum in erythrocytes, SYBR Green DNA, 72 h; series mostly up to 28.7 µM
# Summary of the method: as §1
# CP203 = assay: as above; conditions: P. falciparum in erythrocytes, SYBR Green DNA, 72 h; series mostly up to 28.7 µM
# Summary of the method: as §1
# CP211 = assay: as above; conditions: P. falciparum in erythrocytes, SYBR Green DNA, 72 h; series mostly up to 28.7 µM
# Summary of the method: as §1
# CP215 = assay: as above; conditions: P. falciparum in erythrocytes, SYBR Green DNA, 72 h; series mostly up to 28.7 µM
# Summary of the method: as §1
# CP217 = assay: as above; conditions: P. falciparum in erythrocytes, SYBR Green DNA, 72 h; series mostly up to 28.7 µM
# Summary of the method: as §1
# [2] = at 28.7 µM (top of the series), parasite line A
# [3] = at 28.7 µM (top of the series), parasite line B
# Potency is read from the fitted curve at half-maximal effect.
smiles,measurement,setting,value
C[C@]12O[C@H](C[C@]1(O)CO)n1c3ccccc3c3c4c(c5c6ccccc6n2c5c31)CNC4=O,Potency,[1]; parasite line A,398 nM (active)
same,Potency,[1]; parasite line B,447 nM (active)
same,Potency,3D7,224 nM (active)
same,Potency,7G8,100 nM (active)
same,Potency,AA1029,316 nM (active)
same,Potency,AS120,251 nM (active)
same,Potency,ATS189,316 nM (active)
same,Potency,ATS95,355 nM (active)
same,Potency,C2A,316 nM (active)
same,Potency,CP185,316 nM (active)
same,Potency,CP191,282 nM (active)
same,Potency,CP192,379 nM (active)
same,Potency,CP194,379 nM (active)
same,Potency,CP201,536 nM (active)
same,Potency,CP203,269 nM (active)
same,Potency,CP211,426 nM (active)
same,Potency,CP215,426 nM (active)
same,Potency,CP217,316 nM (active)
CCOC(=O)C1=CC2(CC)CCCN3CCc4c(n1c1ccccc41)C32 (configuration not stated),Potency,[1]; parasite line A,11200 nM (active)
same,Potency,[1]; parasite line B,7940 nM (active)
same,Potency,3D7,8910 nM (active)
same,Potency,7G8,5620 nM (active)
same,Potency,AA1029,11200 nM (active)
same,Potency,AS120,11200 nM (active)
same,Potency,ATS189,8910 nM (active)
same,Potency,ATS95,11200 nM (active)
same,Potency,C2A,10000 nM (active)
same,Potency,CP185,8910 nM (active)
same,Potency,CP191,8910 nM (active)
same,Potency,CP217,11200 nM (active)
CCCCCCC(O)C/C=C/CCCCCCCC(=O)O (configuration not stated),"activity, negative = inhibition",[1]; [2],-1.16%
same,"activity, negative = inhibition",[1]; [3],3.04%
same,Potency,3D7,inactive
same,Potency,7G8,inactive
same,Potency,AA1029,inactive
same,Potency,AS120,inactive
same,Potency,ATS189,inactive
same,Potency,ATS95,inactive
same,Potency,C2A,inactive
same,Potency,CP185,inactive
same,Potency,CP191,inactive
same,Potency,CP192,inactive
same,Potency,CP194,inactive
same,Potency,CP201,inactive
same,Potency,CP203,inactive
same,Potency,CP215,inactive
same,Potency,CP217,inactive
CO[C@H](C(=O)[C@@H](O)[C@@H](C)O)C1Cc2cc3cc(O[C@H]4C[C@@H](O[C@H]5C[C@@H](O)[C@H](O)[C@@H](C)O5)[C@@H](O)[C@@H](C)O4)c(C)c(O)c3c(O)c2C(=O)[C@H]1O[C@H]1C[C@@H](O[C@H]2C[C@@H](O[C@H]3C[C@](C)(O)[C@H](O)[C@@H](C)O3)[C@H](O)[C@@H](C)O2)[C@H](O)[C@@H](C)O1 (some centres not stated),Potency,[1]; parasite line A,112 nM (active)
same,Potency,[1]; parasite line B,251 nM (active)
same,Potency,3D7,112 nM (active)
same,Potency,7G8,44.7 nM (active)
same,Potency,AA1029,112 nM (active)
same,Potency,AS120,141 nM (active)
same,Potency,ATS189,158 nM (active)
same,Potency,ATS95,126 nM (active)
same,Potency,C2A,224 nM (active)
same,Potency,CP185,199 nM (active)
same,Potency,CP191,178 nM (active)
same,Potency,CP192,2130 nM (active)
same,Potency,CP194,2690 nM (active)
same,Potency,CP201,2130 nM (active)
same,Potency,CP203,2690 nM (active)
same,Potency,CP211,2130 nM (active)
same,Potency,CP215,1690 nM (active)
same,Potency,CP217,224 nM (active)
CC[N+](C)(C)Cc1ccccc1Br,"activity, negative = inhibition","[1]; at 12.8 µM (top of the series), parasite line A",3.25%
same,"activity, negative = inhibition","[1]; at 12.8 µM (top of the series), parasite line B",6.79%
same,Potency,3D7,inactive
same,Potency,7G8,inactive
same,Potency,AA1029,inactive
same,Potency,AS120,inactive
same,Potency,ATS189,inactive
same,Potency,ATS95,inactive
same,Potency,C2A,inactive
same,Potency,CP185,inactive
same,Potency,CP191,inactive
same,Potency,CP192,inactive
same,Potency,CP194,inactive
same,Potency,CP201,inactive
same,Potency,CP203,inactive
same,Potency,CP211,inactive
same,Potency,CP215,inactive
same,Potency,CP217,inactive
O=C1C(=O)c2ncccc2-c2cccnc21,Potency,[1]; parasite line A,891 nM (active)
same,Potency,[1]; parasite line B,1120 nM (active)
same,Potency,3D7,891 nM (active)
same,Potency,7G8,1000 nM (active)
same,Potency,AA1029,1000 nM (active)
same,Potency,AS120,708 nM (active)
same,Potency,ATS189,1410 nM (active)
same,Potency,ATS95,1000 nM (active)
same,Potency,C2A,3160 nM (active)
same,Potency,CP185,2510 nM (active)
same,Potency,CP191,3160 nM (active)
same,Potency,CP192,953 nM (active)
same,Potency,CP194,1350 nM (active)
same,Potency,CP201,1690 nM (active)
same,Potency,CP203,1690 nM (active)
same,Potency,CP211,1070 nM (active)
same,Potency,CP215,1350 nM (active)
same,Potency,CP217,1260 nM (active)
O=C(O)CN(CCN(CC(=O)O)CC(=O)O)CC(=O)O,"activity, negative = inhibition",[1]; [2],-1.94%
same,"activity, negative = inhibition",[1]; [3],14.3%
same,Potency,3D7,inactive
same,Potency,7G8,inactive
same,Potency,AA1029,inactive
same,Potency,AS120,inactive
same,Potency,ATS189,inactive
same,Potency,ATS95,inactive
same,Potency,C2A,inactive
same,Potency,CP185,inactive
same,Potency,CP191,inactive
same,Potency,CP192,inactive
same,Potency,CP194,inactive
same,Potency,CP201,inactive
same,Potency,CP203,inactive
same,Potency,CP211,inactive
same,Potency,CP217,inactive
C[C@]12CCC(=O)C=C1CC[C@@H]1[C@@H]2[C@@H](O)C[C@@]2(C)[C@H]1CC[C@]2(O)C(=O)COP(=O)(O)O,"activity, negative = inhibition",[1]; [2],1.99%
same,"activity, negative = inhibition",[1]; [3],-7.41%
same,Potency,3D7,inactive
same,Potency,7G8,inactive
same,Potency,AA1029,inactive
same,Potency,AS120,inactive
same,Potency,ATS189,inactive
same,Potency,ATS95,inactive
same,Potency,C2A,inactive
same,Potency,CP185,inactive
same,Potency,CP191,inactive
same,Potency,CP192,inactive
same,Potency,CP194,inactive
same,Potency,CP201,inactive
same,Potency,CP203,inactive
same,Potency,CP211,inactive
same,Potency,CP215,inactive
same,Potency,CP217,inactive
CC(=O)Oc1c(C)cc(OCC(O)CNC(C)C)c(C)c1C (configuration not stated),Potency,3D7,inactive
same,Potency,7G8,inactive
same,Potency,AA1029,inactive
same,Potency,AS120,inactive
same,Potency,ATS189,inactive
same,Potency,ATS95,inactive
same,Potency,C2A,inactive
same,Potency,CP185,inactive
same,Potency,CP191,inactive
same,Potency,CP192,inactive
same,Potency,CP194,inactive
same,Potency,CP201,inactive
same,Potency,CP203,inactive
same,Potency,CP211,inactive
same,Potency,CP215,inactive
same,Potency,CP217,inactive
